# Results as given in PubChem BioAssay (NCI).
# Several values for one entry are separate records, joined by “and”; a condition that tells them apart may be missing. Identical values can stand only once. This is part of a sample that, as a whole, favours compounds with a hit. Of some 83,000 tested, about 20% had one in any assay.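 A percent growth of 40 corresponds to 60% growth inhibition; 0 means no net growth; -100 means all cells died. Active threshold: below 10.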 Unmarked numbers belong to inactive results. Activity calls are given as the source filed them.
# System: HL-60(TB) leukemia
# Assay: NCI-60 one-dose screen, 48 h (100 = growth as untreated, 0 = no growth, -100 = all killed)
# Details: 10 µM unless noted
row,Compound,growth
1,CC(=O)Nc1ccc(O)cc1,88.3% and 74.2%
2,Cc1ccc([C@@H]2C[C@H](O)Cc3ccccc3N2)s1,121%
3,N=C(N)N=Nc1ccc(O)cc1,69% [100 µM]
4,COc1ccccc1CNCCCN1C(=O)c2ccc3c4c(ccc(c24)C1=O)C(=O)N(CCCNCc1ccccc1OC)C3=O,-67.5% (active)
5,CCN1CCN(Cc2cn(CC(=O)Nc3ccc4c(ccn4Cc4ccccc4)c3)nn2)CC1,95.5%
6,NC1=NN(c2ccccc2)C(=O)/C1=C/c1ccc(Cl)cc1,104%
7,Cn1c(O)c(C=NCCN=Cc2c(O)n(C)c(=O)n(C)c2=O)c(=O)n(C)c1=O,-60% (active)
8,O=C(OCc1ncc(-c2ccc(C(F)(F)F)cc2)c(NC2CCCCCC2)n1)c1c(F)c(F)c(F)c(F)c1F,27.5%
9,COc1ccc(C(=O)c2nc3ccccc3n2CC(=O)c2ccc(Cl)cc2)cc1,-13.2% (active)
10,COc1ccc(/C=C2\C(=O)N=C3N2NC(c2cc(Br)ccc2O)C=C(C)N3c2ccccc2)cc1 (centres undefined),99%
11,Cc1ncsc1CCO,99.9% and 89.9%
12,N#CC1=C(N)Oc2c(ccc3ccccc23)C1c1ccc([N+](=O)[O-])cc1 (centres undefined),69.9%
13,CCOC(=O)c1sc2ncnc(Nc3ccc4c(cnn4C(=O)Nc4ccc(C)c(Cl)c4)c3)c2c1C,95.3%
14,CCOC(=O)Cn1c(O)c(N=Nc2ccc(S(N)(=O)=O)cc2)c2cc(Br)ccc21,96.2%
